Results published in PubChem BioAssay AID463173 (ICCB-Longwood Screening Facility, Harvard Medical School, 2010).
About 4,300 (8.3%) of roughly 52,000 compounds were called active. Rule as the data show it: active = survival mostly below about 52% (no sharp cut-off); inactive = mostly above about 56%. The entries come from a sample that favours actives as a whole.

Test system: DeltatarO mutant
Test: S. aureus survival, RN4220 and DeltatarO strains – OD600, teichoic acid synthesis inhibitors, primary screen (AID 463173)
Details: S. aureus RN4220 wild type/DeltatarO growth, OD600, 18 h, active compounds read low, screened at 18.75 µg/mL (by protocol)

Row | SMILES | survival
1 | O=S(=O)(Nc1ccc2nc(-c3cccc(Cl)c3)oc2c1)c1ccccc1 | 52% (inactive)
2 | Cc1ccc2c(c1)C(c1ccc(F)cc1)N(C(=O)c1ccc(S(=O)(=O)N3CCCCC3)cc1)CC(=O)N2 (stereo not given) | 178% (inactive)
3 | CCNC(=O)C1CCCN(c2nnc(C)c3c(C)n(-c4ccc(C)cc4)nc23)C1 (stereo not given) | 78% (inactive)
4 | COc1ccc(C(=O)/C=C/c2cn(CC(O)CN3CCCCCC3)c3ccccc23)cc1OC (stereo not given) | 80% (inactive)
5 | O=C(CSc1nc2c([nH]c3ccccc32)c(=O)n1-c1ccccc1)Nc1cccc(C(F)(F)F)c1 | -4% (active)
6 | CCOc1ccccc1NC(=O)c1nnn(CC(=O)Nc2ccc(OC)c(OC)c2)c1N | 91% (inactive)
7 | COc1cccc(N2CC(NC(=O)c3cccs3)CC2=O)c1 (stereo not given) | 74% (inactive)
8 | CN(C)CCCN(C(=O)c1cccs1)c1nc2ccc(F)cc2s1 | 92% (inactive)
9 | Cc1ccc(S(=O)(=O)N(CC(=O)NCCSc2ccc(Cl)cc2)c2ccccc2C)cc1 | 58% (inactive)
10 | COc1ccc(OCC(=O)Nc2ccc(-c3nc4ncccc4o3)cc2)cc1 | 84% (inactive)
11 | CC(C)CN(CCCNC(=O)c1cc(-c2ccc(Br)s2)nc2ccccc12)CC(C)C | 91% (inactive)
12 | CC(C)CNCC(=O)N(C1CCCCC1)C1CCCCC1 | 116% (inactive)
13 | CCCCN(CCCC)S(=O)(=O)c1ccc(NC(=O)c2c(-c3ccccc3)noc2C)cc1 | 60% (inactive)
14 | CCOc1ccccc1C1C(C(=O)Nc2ccccc2OC)=C(C)Nc2nc3ccccc3n21 (stereo not given) | 59% (active)
15 | Cc1ccc2nc(NN)nc(-c3ccccc3)c2c1 | 98% (inactive)
16 | CC1=C(c2ccc(C(C)C)cc2)S(=O)(=O)N=C1N1CCC(C(=O)NCc2ccc(C)o2)CC1 | 67% (inactive)
17 | O=C(NCCc1ccc(Cl)cc1)c1c2c(nc3ccccc13)C(=O)N(C1CCCCC1)C2 | 92% (inactive)
18 | COc1ccccc1NC(=O)C1=C(C)Nc2c(C(=O)Nc3cccc(C)c3)cnn2C1c1ccccc1Cl (stereo not given) | -5% (active)
19 | O=C(CCSc1nnc(-c2ccco2)o1)Nc1ccccc1 | 86% (inactive)
20 | O=C(Nc1nnc(S(=O)(=O)N2CCCC2)s1)c1ccccc1Br | 36% (active)
21 | COc1cc2c(cc1NC(=O)COc1ccc(Cl)cc1)oc1ccccc12 | 46% (active)
22 | Cc1ccc(NC(=O)c2c(C)oc3nc(C)nc(N4CCCC4)c23)c(C)c1 | 70% (inactive)
23 | CC1=C(C(=O)Nc2c(C)cc(C)cc2C)C2(CCN(C(C)C)CC2)OC1=O | 112% (inactive)

Row | SMILES | survival
24 | COc1ccc(CCNC(=O)CCc2c(C)nc3c(c(C)nn3-c3ccccc3)c2C)c(OC)c1 | 53% (active)
25 | O=C(Nc1cccc(F)c1)c1ccc2c(c1)N(Cc1ccccc1)C(=O)c1ccccc1S2(=O)=O | 80% (inactive)
26 | COc1ccc(C2CC(=O)c3c([nH]c(C(=O)OC4CCCCCC4)c3C)C2)cc1OC (stereo not given) | 81% (inactive)
27 | Cc1ccc(NC(=O)c2oc3ccccc3c2NC(=O)c2ccccc2C)cc1 | 79% (inactive)
28 | CC(=O)N1c2ccccc2C(=O)C1N1CCN(c2ccccc2)CC1 (stereo not given) | 85% (inactive)
29 | N#CC1=C(N)Oc2c(c(=O)oc3ccccc23)C12C(=O)Nc1ccccc12 (stereo not given) | 102% (inactive)
30 | Cc1ccc(NC(=O)CN2C(=O)COc3ccc(S(=O)(=O)N4CCOCC4)cc32)cc1N(C)C | 99% (inactive)
31 | CCOc1ccc(NCc2n[nH]c(=S)n2-c2ccc(C)cc2)cc1 | 90% (inactive)
32 | O=C(NCC(c1cccnc1)N1CCc2ccccc21)c1ccc(F)c(F)c1 (stereo not given) | 52% (inactive)
33 | Cc1noc(/C=C/c2cccs2)c1S(=O)(=O)N1CCC(C(=O)Nc2ccc(F)c(Cl)c2)CC1 | 52% (inactive)
34 | CCCOC(=O)c1c(NC(=O)C(C)Sc2nc(-c3ccccc3)cc(C(F)(F)F)n2)sc(C(=O)N(C)C)c1C (stereo not given) | 132% (inactive)
35 | Cc1ccccc1OCC(=O)N(Cc1ccc(C(C)C)cc1)C1CCS(=O)(=O)C1 (stereo not given) | 31% (active)
36 | CCOc1ccc(-n2c(=O)c3c4c(sc3n(Cc3cc(=O)n5cc(Cl)ccc5n3)c2=O)CCC4)cc1 | 64% (active)
37 | CCc1ccccc1NC(=O)CN(Cc1ccccc1)S(=O)(=O)c1ccc2nc(C)sc2c1 | 102% (inactive)
38 | CC1CCCN(c2nc3c(-c4ccc(Cl)cc4)nnn3c3ccccc23)C1 (stereo not given) | 87% (inactive)
39 | CCc1cccc(NC(=O)Cn2c(=O)n(CCC(=O)NCC3CCCO3)c(=O)c3cc(OC)c(OC)cc32)c1 (stereo not given) | 62% (inactive)
40 | CC(C)OC(=O)CSc1nnc(-c2ccc(O)cc2)o1 | 72% (inactive)
41 | O=C(O)CCc1ccc(-c2ccc(Cl)cc2)n1-c1cccc(C(F)(F)F)c1 | 23% (active)
42 | COc1cccc(C2CC(=O)Nc3cc(OC)c(OC)c(OC)c32)c1OC(C)C (stereo not given) | 93% (inactive)
43 | COc1ccc(CCNC(=O)CSc2nc3ccccc3nc2Cc2ccc(C)cc2)cc1OC | 35% (active)
44 | CC(C)(C)C1CCc2onc(C(=O)Nc3sc4c(c3C#N)CCCC4)c2C1 (stereo not given) | 105% (inactive)
45 | CCOc1ccc(NC(=O)Nc2ccc3snnc3c2)cc1 | 110% (inactive)
46 | COc1ccc(-c2noc(CCC(=O)N(C)c3cc(Cl)ccc3OC)n2)cc1 | 26% (active)

Row | SMILES | survival
47 | CC1CCN(S(=O)(=O)c2ccc3c(c2)N(CC(=O)NCCN(C)C)C(=O)CS3)CC1 | 108% (inactive)
48 | CCCSc1oc(-c2ccco2)nc1S(=O)(=O)c1ccc(Cl)cc1 | 51% (inactive)
49 | CC1(c2ccc(Cl)cc2)CC(C)(C)N(C(=O)c2ccccc2)c2ccccc21 (stereo not given) | -4% (active)
50 | CCOC(=O)C1CCN(c2nc3c(S(=O)(=O)c4ccccc4)nnn3c3ccc(Cl)cc23)CC1 | 112% (inactive)
51 | CC1CCN(S(=O)(=O)c2cc(C(=O)NCc3ccc(N(C)C)cc3)n(C)c2)CC1 | 93% (inactive)
52 | Cc1cc(C)c2nc(N(Cc3cccnc3)C(=O)CCOc3ccccc3)sc2c1 | 84% (inactive)
53 | Cc1cc2nn(-c3ccc(F)cc3)nc2cc1NC(=O)c1cccc2c(Cl)cccc12 | 59% (inactive)
54 | NCCSC1CC(=O)N(c2ccc(Cl)cc2)C1=O (stereo not given) | 88% (inactive)
55 | CCn1c(=O)c(C(=O)Nc2ccc(C(C)=O)cc2)nc2ccccc21 | 81% (inactive)
56 | Cc1ccc(C2=NN(CC(=O)NCCN(CC(C)C)CC(C)C)C(=O)CC2)cc1 | 131% (inactive)
57 | Cc1cc(C)n(-c2nc3ccccc3nc2Nc2ccc(Cl)cc2Cl)n1 | 75% (inactive)
58 | Cc1ccc(OCCn2c(CNc3cccc(C)c3)nc3ccccc32)cc1 | -3% (active)
59 | COc1ccc(/C=C/c2nc(-c3ccccc3O)n(-c3ccccc3)n2)cc1OC | 13% (active)
60 | CCOCCn1ccc2c(OCC(=O)Nc3ccc(C(N)=O)cc3)cccc2c1=O | 37% (active)
61 | COc1cc(C(=O)Nc2sc3c(c2C(N)=O)CCC(C)C3)cc(OC)c1OC (stereo not given) | 53% (inactive)
62 | O=C(O)c1ccc(NC(=O)c2cc(S(=O)(=O)N3CCCCC3)c(Cl)cc2Cl)cc1 | 165% (inactive)
63 | CCOC(=O)c1cc2c(=O)n3ccccc3nc2n(Cc2ccco2)c1=NC(=O)c1cc(C)cc(C)c1 | 29% (active)
64 | Cc1ccccc1Cn1c(COc2ccc(Cl)cc2)nc2ccccc21 | 114% (inactive)
65 | CC(C)c1ccc(OCC(=O)Nc2c(Cl)ccc3nsnc23)cc1 | 41% (active)
66 | Cc1cccc(NC(=O)C2CCCN(c3nc4ccccc4s3)C2)c1C (stereo not given) | 83% (inactive)
67 | COCCn1c(COc2cccc(OC)c2)nnc1SCC(=O)NC1CCCC1 | 82% (inactive)
68 | Cc1ccc(OCC(=O)OC2=C(C(=O)c3ccccc3)N(C)S(=O)(=O)c3ccccc32)cc1 | 82% (inactive)
69 | Cc1cccc2c(=O)c(N)c[nH]c12 | 105% (inactive)

Row | SMILES | survival
70 | CC(C)CN1C(=O)c2ccc(Br)cc2C1=O | 67% (inactive)
71 | CCOC(=O)c1cccc(NC(=O)C(CC(C)C)N2Cc3ccccc3C2=O)c1 (stereo not given) | 128% (inactive)
72 | COc1cccc(-c2nc3c(C#N)c[nH]n3c2NC2CCCCC2)c1OC | 60% (inactive)
73 | O=C(/C=C\c1ccco1)Oc1cccc2cccnc12 | 2% (active)
74 | CC(=O)NCCc1nc2ccccc2n1CCCCOc1ccc(Cl)cc1 | 61% (inactive)
75 | COc1cccc(CNC(=O)c2oc3c(c2C)-c2nn(Cc4cccc(Cl)c4)cc2CC3)c1 | 76% (inactive)
76 | CCCCOc1cccc(C(=O)N(Cc2sccc2C)C2CCS(=O)(=O)C2)c1 (stereo not given) | 73% (inactive)
77 | CCOc1ccc(NC(=O)c2c(NCc3cccs3)sc3c2CCC(C)C3)cc1 (stereo not given) | 129% (inactive)
78 | Cc1ccc2c(CC(=O)Nc3cccc(Cl)c3C)coc2c1 | 100% (inactive)
79 | CC(O)Cc1nsc(NC(=O)c2cccs2)n1 (stereo not given) | 81% (inactive)
80 | COc1cccc(CSc2nnc(-c3ccc(F)cc3)o2)c1 | 90% (inactive)
81 | CCCOc1ccc(-c2nonc2NC(=O)c2ccco2)cc1OCCC | 111% (inactive)
82 | COc1ccc(C)c2sc(NC(=O)c3ccc(S(=O)(=O)N4CCCC4)cc3)nc12 | 101% (inactive)
83 | COc1ccc(-n2c(SCc3ccccc3F)nc3c([nH]c4ccccc43)c2=O)cc1OC | 68% (inactive)
84 | CCCCc1ccc(NC(=O)Cn2nnc3sc4c(c3c2=O)CCC(C)C4)cc1 (stereo not given) | 58% (inactive)
85 | Cn1cc(CCCC(=O)NCc2ccccc2Cl)c2ccccc21 | 75% (inactive)
86 | CCCCNC(=O)CN1C(=O)COc2ccc(S(=O)(=O)N3CCCCCC3)cc21 | 80% (inactive)
87 | Cc1ccccc1CNC(=O)c1ccc2nc(C(C)C)oc2c1 | 83% (inactive)
88 | CCOC(=O)c1ccc(-c2ccc(/C=C(\C#N)C(=O)Nc3ccc(C)cc3OC)o2)cc1 | 76% (inactive)
89 | NC(=O)c1ccccc1NS(=O)(=O)c1ccccc1 | 97% (inactive)
90 | Cc1c(Cl)cccc1NC(=O)c1cc(-c2ccc3c(c2)OCO3)on1 | 69% (inactive)
